Reference: PubChem BioAssay (Tox21)
Inconclusive results are not listed. The source made the active and inactive calls. Calls come from the whole dose curve.

Assays:
[1] = target: Acetylcholinesterase (Homo sapiens) (UniProt P22303); assay: Acetylcholinesterase (AChE) small molecule antagonists: colormetric cell-based qHTS assay (AID 1347395); note: nearly all actives have a fitted effect of over 30% in size
Procedure, shortened: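 Homogeneous whole-cell format. SH-SY5Y cells seeded overnight, dosed with compound (30 min, 37 C, 5% CO2), then given DTNB/acetylthiocholine cocktail for 90 min at 37 C; colorimetric signal.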

[2] = target: Acetylcholinesterase (Homo sapiens) (UniProt P22303); assay: Acetylcholinesterase (AChE) small molecule antagonists: enzyme-based qHTS assay (AID 1347397); conditions: Potency: AChE enzyme activity inhibition; outcome: AChE enzyme activity inhibition; note: nearly all actives have a fitted effect of over 55% in size
Procedure, shortened: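 Enzyme inhibition was scored from DTNB-detected thiocholine formed by recombinant human AChE acting on acetylthiocholine. The 30 min compound preincubation and 10 min substrate reaction were both run at room temperature, with DMSO as vehicle control.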

[3] = target: Acetylcholinesterase (Homo sapiens) (UniProt P22303); assay: Acetylcholinesterase (AChE) small molecule antagonists: fluorescence cell-based qHTS assay (AID 1347398); conditions: Potency: AChE activity; outcome: AChE activity; note: nearly all actives have a fitted effect of over 50% in size
Procedure, shortened: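 Endogenous acetylcholinesterase of SH-SY5Y neuroblastoma cells is measured in situ. After overnight attachment and 30 min compound exposure, cells receive acetylthiocholine and Thiolite Green; fluorescence is read after 40 min at room temperature.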

[4] = target: Acetylcholinesterase (Homo sapiens) (UniProt P22303); assay: Acetylcholinesterase (AChE) small molecule antagonists: enzyme-based qHTS assay with human liver microsomes (AID 1347399); conditions: Potency: qHTS inhibition; outcome: qHTS inhibition; note: nearly all actives have a fitted effect of over 60% in size
Procedure, shortened: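 Recombinant human AChE (50 mU/mL in the enzyme mix) and human liver microsomes (0.25 mg/mL final) were preincubated with compound and NADPH (0.25 mg/mL final) for 30 min at 37 C. Acetylthiocholine/DTNB was then added; thiocholine was read colorimetrically after 10 min at room temperature.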
% is set by controls: 0 for no effect and ±100 for the full control effect.

Acetylcholinesterase (Homo sapiens), sequence (P22303 whole entry, looked up): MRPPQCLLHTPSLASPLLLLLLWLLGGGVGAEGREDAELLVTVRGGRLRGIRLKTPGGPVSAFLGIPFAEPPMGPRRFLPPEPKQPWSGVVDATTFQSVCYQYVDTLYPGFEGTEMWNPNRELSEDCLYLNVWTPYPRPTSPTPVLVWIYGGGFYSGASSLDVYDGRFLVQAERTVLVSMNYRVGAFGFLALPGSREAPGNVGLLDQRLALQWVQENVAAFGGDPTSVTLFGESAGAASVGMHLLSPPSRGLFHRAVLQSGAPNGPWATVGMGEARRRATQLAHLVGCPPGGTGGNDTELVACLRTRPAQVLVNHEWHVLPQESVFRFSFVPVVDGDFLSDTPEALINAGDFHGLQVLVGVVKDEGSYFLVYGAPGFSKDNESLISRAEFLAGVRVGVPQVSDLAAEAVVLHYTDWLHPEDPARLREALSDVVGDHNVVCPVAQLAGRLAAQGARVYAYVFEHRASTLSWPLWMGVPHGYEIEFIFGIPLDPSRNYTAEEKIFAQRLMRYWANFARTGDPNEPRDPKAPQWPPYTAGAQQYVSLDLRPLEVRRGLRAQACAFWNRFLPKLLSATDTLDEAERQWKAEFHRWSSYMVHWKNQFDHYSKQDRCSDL

Oc1ccc(Nc2ccccc2)cc1
inactive: Potency [1] | Potency [2] | Potency [3] | Potency [4]

CC/C=C\CCOC(=O)c1ccccc1
inactive: Potency [1] | Potency [2] | Potency [3] | Potency [4]

OC1CCCCC1c1ccccc1 (configuration not stated)
inactive: Potency [1] | Potency [2] | Potency [3] | Potency [4]

CC(=O)Oc1ccc(C(C)=O)cc1
inactive: Potency [1] | Potency [2] | Potency [3] | Potency [4]

NC(=O)N1c2ccccc2CC(=O)c2ccccc21
inactive: Potency [1] | Potency [2] | Potency [3] | Potency [4]

CC1(c2ccccc2)OC(C(=O)O)=CC1=O (configuration not stated)
inactive: Potency [1] | Potency [2] | Potency [3] | Potency [4]

[Ca+2]
inactive: Potency [1] | Potency [2] | Potency [3] | Potency [4]

CCC(C)N(C)C(=O)c1cc2ccccc2c(-c2ccccc2Cl)n1 (configuration not stated)
inactive: Potency [1] | Potency [2] | Potency [3] | Potency [4]

O=C(C(Cl)Cl)N1CCOC12CCCCC2
inactive: Potency [1] | Potency [2] | Potency [3] | Potency [4]

CC(=O)Nc1cccc(N)c1
inactive: Potency [1] | Potency [2] | Potency [3] | Potency [4]

O=C1CCCN1C1CCCCC1
inactive: Potency [1] | Potency [2] | Potency [3] | Potency [4]

CCCCCCCC/C=C\CCCCCCCC(=O)OCCO
inactive: Potency [1] | Potency [2] | Potency [3] | Potency [4]

CCOc1ccc2c(c1)C(C)CC(C)(C)N2 (configuration not stated)
inactive: Potency [1] | Potency [2] | Potency [3] | Potency [4]

NS(=O)(=O)Cc1noc2ccccc12
inactive: Potency [1] | Potency [2] | Potency [3] | Potency [4]

CCC(Cl)CCC(Cl)C(Cl)CC(Cl)C(Cl)C(Cl)CCl (configuration not stated)
inactive: Potency [1] | Potency [2] | Potency [3] | Potency [4]

CC(C)C(C)C
inactive: Potency [1] | Potency [2] | Potency [3] | Potency [4]

CN(CCCN1c2ccccc2CCc2ccccc21)CC(=O)c1ccc(Cl)cc1
inactive: Potency [1] | Potency [2] | Potency [3] | Potency [4]

CC/C=C\CCCCCCCCCCOC(C)=O
inactive: Potency [1] | Potency [2] | Potency [3] | Potency [4]

CCCC(=O)OC(=O)CCC
inactive: Potency [1] | Potency [2] | Potency [3] | Potency [4]

CCOC(OCC)C(=O)c1ccccc1
inactive: Potency [1] | Potency [2] | Potency [3] | Potency [4]

Cc1c(NC(C)C)c(=O)n(-c2ccccc2)n1C
inactive: Potency [1] | Potency [2] | Potency [3] | Potency [4]

COC(=O)CC#N
inactive: Potency [1] | Potency [2] | Potency [3] | Potency [4]

CCC(=O)OCc1ccc(OC)cc1
inactive: Potency [1] | Potency [2] | Potency [3] | Potency [4]

Cc1cc(C)c(NC(=O)CN(CC(=O)O)CC(=O)O)c(C)c1Br
inactive: Potency [1] | Potency [2] | Potency [3] | Potency [4]

CCCCCCc1ccc(N)cc1
inactive: Potency [1] | Potency [2] | Potency [3] | Potency [4]

O=C(O)COc1ccc2ccccc2c1
inactive: Potency [1] | Potency [2] | Potency [3] | Potency [4]

Nc1nc(Cl)nc2c1ncn2[C@@H]1O[C@H](CO)[C@@H](O)[C@@H]1F
inactive: Potency [1] | Potency [2] | Potency [3] | Potency [4]

CC(CC=O)CC(C)(C)C (configuration not stated)
inactive: Potency [1] | Potency [2] | Potency [3] | Potency [4]

C/C(=N\[Si](C)(C)C)O[Si](C)(C)C
inactive: Potency [1] | Potency [2] | Potency [3] | Potency [4]

CCOC(=O)CC#N
inactive: Potency [1] | Potency [2] | Potency [3] | Potency [4]

CC[C@H]1O[C@]2(CC[C@@H]1C)C[C@@H]1C[C@@H](C/C=C(\C)C[C@@H](C)/C=C/C=C3\CO[C@@H]4[C@H](O)C(C)=C[C@@H](C(=O)O1)[C@]34O)O2
inactive: Potency [1] | Potency [2] | Potency [3] | Potency [4]

CC(=O)OC(C)(C)Cc1ccccc1
inactive: Potency [1] | Potency [2] | Potency [3] | Potency [4]

COc1ccc2cc(CCC(C)=O)ccc2c1
inactive: Potency [1] | Potency [2] | Potency [3] | Potency [4]

O=S(=O)(O)c1ccccc1O
inactive: Potency [1] | Potency [2] | Potency [3] | Potency [4]

COc1ccc2c(c1)C(=O)N(CCc1ccc(S(=O)(=O)NC(=O)NC3CCCCC3)cc1)C(=O)C2(C)C
inactive: Potency [1] | Potency [2] | Potency [3] | Potency [4]

C=C(C)C(=O)OCCOCCOC(=O)C(=C)C
inactive: Potency [1] | Potency [2] | Potency [3] | Potency [4]

[O]=[Mo](=[O])=[O]
inactive: activity, negative = inhibition [1] 2.74% [at 23.6 µM] | activity change, negative = inhibition [2] 0.153% [at 23.6 µM] | activity change, negative = inhibition [3] 0.826% [at 23.8 µM] | activity change, negative = inhibition [4] 0.081% [at 23.6 µM]

CC(C)(O)c1ccc(C(C)(C)O)cc1
inactive: Potency [1] | Potency [2] | Potency [3] | Potency [4]

CN(C)c1ccc(SC#N)cc1
inactive: Potency [1] | Potency [2] | Potency [3] | Potency [4]

CCOC(=O)c1ccccc1
inactive: Potency [1] | Potency [2] | Potency [3] | Potency [4]

O=C(O)c1cc(C(=O)O)c(C(=O)O)cc1C(=O)O
inactive: Potency [1] | Potency [2] | Potency [3] | Potency [4]

CC(C)CC(O)Cc1ccccc1 (configuration not stated)
inactive: Potency [1] | Potency [2] | Potency [3] | Potency [4]

CC(C)(C)NCCNC(C)(C)C
inactive: Potency [1] | Potency [2] | Potency [3] | Potency [4]

O=P(O)(O)OCC(O)CO (configuration not stated)
inactive: Potency [1] | Potency [2] | Potency [3] | Potency [4]

O=C(Nc1cccc([N+](=O)[O-])c1)c1cc2ccccc2cc1O
inactive: Potency [1] | Potency [2] | Potency [3] | Potency [4]

CCC(CO)(CO)[N+](=O)[O-]
inactive: Potency [1] | Potency [2] | Potency [3] | Potency [4]

C/C=C(/C(=C/C)c1ccc(OC(C)=O)cc1)c1ccc(OC(C)=O)cc1
inactive: Potency [1] | Potency [2] | Potency [3] | Potency [4]

Cc1cccc(C)c1NC(=O)c1ccccc1C(=O)O
inactive: Potency [1] | Potency [2] | Potency [3] | Potency [4]

Cc1cscn1
inactive: Potency [1] | Potency [2] | Potency [3] | Potency [4]

C[N+]1([O-])CCOCC1
inactive: Potency [1] | Potency [2] | Potency [3] | Potency [4]

NS(=O)(=O)c1cc2c(cc1Cl)NC(CSCc1ccccc1)=NS2(=O)=O
inactive: Potency [1] | Potency [2] | Potency [3] | Potency [4]

CCCC(c1cc(C(C)(C)C)c(O)cc1C)c1cc(C(C)(C)C)c(O)cc1C
inactive: Potency [1] | Potency [2] | Potency [3] | Potency [4]

CCC(C(=O)OCCOCCN(CC)CC)c1ccccc1 (configuration not stated)
inactive: Potency [1] | Potency [2] | Potency [3] | Potency [4]

CC1=NS(=O)(=O)c2cc(Cl)ccc2N1
inactive: Potency [1] | Potency [2] | Potency [3] | Potency [4]

CCOc1ncc(F)c(=O)[nH]1
inactive: Potency [1] | Potency [2] | Potency [3] | Potency [4]

O=[Si]=O
inactive: Potency [1] | Potency [2] | Potency [3] | Potency [4]

COc1cc2nc(Cl)nc(N)c2cc1OC
inactive: Potency [1] | Potency [2] | Potency [3] | Potency [4]

C=C(C)CS(=O)(=O)O
inactive: Potency [1] | Potency [2] | Potency [3] | Potency [4]

CC(=O)Nc1ccc(S(=O)(=O)Nc2cc(C)on2)cc1
inactive: Potency [1] | Potency [2] | Potency [3] | Potency [4]

CC(C)(C)NCC(O)COc1ccc(NC(=O)NC2CCCCC2)cc1 (configuration not stated)
inactive: Potency [1] | Potency [2] | Potency [3] | Potency [4]

CCOC(=S)SSC(=S)OCC
inactive: Potency [1] | Potency [2] | Potency [3] | Potency [4]

C=C(C)[C@H]1CC=C(C)CC1
inactive: Potency [1] | Potency [2] | Potency [3] | Potency [4]

Nc1nc(N)nc(-c2cc(Cl)ccc2Cl)n1
inactive: Potency [1] | Potency [2] | Potency [3] | Potency [4]

COC(=O)c1cccc(Cl)c1
inactive: Potency [1] | Potency [2] | Potency [3] | Potency [4]

CCOC(=O)C(C)Oc1ccc(Oc2nc3ccc(Cl)cc3o2)cc1 (configuration not stated)
inactive: Potency [1] | Potency [2] | Potency [3] | Potency [4]

OC[C@@H](O)[C@H](O)[C@@H](O)[C@@H](O)CO
inactive: Potency [1] | Potency [2] | Potency [3] | Potency [4]

CCCC=O
inactive: Potency [1] | Potency [2] | Potency [3] | Potency [4]

O=c1[nH]c(=O)n([C@H]2C[C@H](O)[C@@H](CO)O2)cc1I
inactive: Potency [1] | Potency [2] | Potency [3] | Potency [4]

NC(Cc1ccc(Cl)cc1)C(=O)O (configuration not stated)
inactive: activity, negative = inhibition [1] 1.17% [at 0.435 µM] | activity change, negative = inhibition [2] 0.0464% [at 0.435 µM] | activity change, negative = inhibition [3] 9.18% [at 0.439 µM] | activity change, negative = inhibition [4] -1.76% [at 0.435 µM]

O=C(Nc1ccc([N+](=O)[O-])cc1)Nc1ccc([N+](=O)[O-])cc1
inactive: Potency [1] | Potency [2] | Potency [3] | Potency [4]

Nc1ccnc(=O)[nH]1
inactive: Potency [1] | Potency [2] | Potency [3] | Potency [4]

N#CCCOCCC#N
inactive: Potency [1] | Potency [2] | Potency [3] | Potency [4]

Cc1c(C(=O)NN2CCCCC2)nn(-c2ccc(Cl)cc2Cl)c1-c1ccc(Cl)cc1
inactive: Potency [1] | Potency [2] | Potency [3] | Potency [4]

CN(C)CCOc1ccccc1Cc1ccccc1
inactive: Potency [1] | Potency [2] | Potency [3] | Potency [4]

Cc1cccc(Cl)c1
inactive: Potency [1] | Potency [2] | Potency [3] | Potency [4]

Cc1ccccc1N1C(=O)c2cc(S(N)(=O)=O)c(Cl)cc2NC1C (configuration not stated)
inactive: Potency [1] | Potency [2] | Potency [3] | Potency [4]

N=C1N=C(N)c2ccccc21
inactive: Potency [1] | Potency [2] | Potency [3] | Potency [4]

CCOc1cccc(N)c1
inactive: Potency [1] | Potency [2] | Potency [3] | Potency [4]

C1=CCC2CC=CC2C1 (configuration not stated)
inactive: Potency [1] | Potency [2] | Potency [3] | Potency [4]

CC1(C)OC(=O)Nc2ccc(Br)cc21
inactive: Potency [1] | Potency [2] | Potency [3] | Potency [4]

CCC(C)SSC(C)CC (configuration not stated)
inactive: Potency [1] | Potency [2] | Potency [3] | Potency [4]

O=C(O)c1cccc(C(=O)O)c1C(=O)O
inactive: Potency [1] | Potency [2] | Potency [3] | Potency [4]

CC(C)=CCC/C(C)=C/C=N/O
inactive: Potency [1] | Potency [2] | Potency [3] | Potency [4]
